The panel holds about 79,000 compounds, 15% with a hit somewhere; the sample as a whole holds those more often. Calls of active or inactive are those of the source. Cut-off read from the data, not from the text of the source: active = growth inhibition above about 70%; inactive = the rest.
Experiments:
[1] = NCI Yeast Anticancer Drug Screen. Data for the rad52 strain (AID 147);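 note: 0% = growth of vehicle-treated control cultures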; settings: S. cerevisiae rad52 mutant growth inhibition, stronger effect = higher value
Method in brief: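 Inhibition of yeast growth, referenced to vehicle controls, was the measured output for a strain with defective DNA damage repair.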

[2] = NCI Yeast Anticancer Drug Screen. Data for the wt1 strain (AID 149);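 note: 0% = growth of vehicle-treated wt1 cultures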; settings: S. cerevisiae wt1 strain (SPY 50644) growth inhibition, stronger effect = higher value
Method in brief: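 Compounds are added to wt1 yeast cultures. Growth is then measured. Inhibition is expressed relative to vehicle-treated controls.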

[3] = NCI Yeast Anticancer Drug Screen. Data for the rad50EPP+ strain (AID 151);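 note: 0% = growth of vehicle-treated control cultures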; settings: S. cerevisiae rad50 mutant strain, stronger effect = higher value
Method in brief: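 Genetically defined yeast (rad50EPP+, DNA damage repair alteration) is grown with compound, and inhibition of growth is expressed relative to vehicle-treated controls.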

[4] = NCI Yeast Anticancer Drug Screen. Data for the mgt1 strain (AID 153); settings: S. cerevisiae mgt1 mutant growth inhibition, stronger effect = higher value
Method in brief: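 In the mgt1 strain, test compounds were added and growth inhibition was determined relative to vehicle-treated controls.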

[5] = NCI Yeast Anticancer Drug Screen. Data for the rad50 strain (AID 155);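 note: 0% = growth of vehicle-only cultures of the same strain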; settings: S. cerevisiae rad50 strain growth inhibition, stronger effect = higher value
Method in brief: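 Inhibition values express reduced yeast growth in compound-treated cultures relative to vehicle-treated controls.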

[6] = NCI Yeast Anticancer Drug Screen. Data for the mec2-1 strain (AID 157); settings: S. cerevisiae mec2-1 strain, stronger effect = higher value
Method in brief: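 Each compound was tested on mec2-1 yeast, a strain altered in DNA damage repair or cell cycle control. Growth inhibition is reported relative to vehicle.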

[7] = NCI Yeast Anticancer Drug Screen. Data for the rad14 strain (AID 159);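 note: 0% = growth of vehicle-treated control cultures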; settings: S. cerevisiae rad14 strain growth inhibition, stronger effect = higher value
Method in brief: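 A mutant yeast strain defective in DNA damage repair is treated with compound; inhibition of its growth is scored against untreated, vehicle-exposed cultures.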

[8] = NCI Yeast Anticancer Drug Screen. Data for the sgs1 mgt1 strain (AID 161);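 note: 0% = growth of cultures given vehicle only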; settings: S. cerevisiae sgs1 mgt1 strain, stronger effect = higher value
Method in brief: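 Read-out: growth inhibition vs vehicle controls. Cells: mutant yeast strain deficient in DNA damage repair.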

[9] = NCI Yeast Anticancer Drug Screen. Data for the CLN2oe strain (AID 163);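 note: 0% = growth of vehicle-only control cultures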; settings: S. cerevisiae CLN2oe strain, stronger effect = higher value
Method in brief: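 First, the altered yeast strain was treated with each compound; second, its growth was measured; finally, inhibition was derived by comparison with vehicle controls.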

[10] = NCI Yeast Anticancer Drug Screen. Data for the cln2 rad14 strain (AID 165);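 note: 0% = growth equal to vehicle treated cultures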; settings: S. cerevisiae cln2 rad14 strain, stronger effect = higher value
Method in brief: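 Test compounds were added to cln2 rad14 yeast cultures; inhibition of growth was then determined by comparison with vehicle treatment.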

[11] = NCI Yeast Anticancer Drug Screen. Data for the bub3 strain (AID 167); settings: S. cerevisiae bub3 mutant strain, stronger effect = higher value
Method in brief: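 Steps: expose the mutant yeast strain to compound; grow alongside vehicle-treated cultures; measure growth; express inhibition against the vehicle cultures.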

[12] = NCI Yeast Anticancer Drug Screen. Data for the wt2 strain (AID 169);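 note: 0% = growth of vehicle-treated yeast cultures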; settings: S. cerevisiae wt2 strain growth inhibition, stronger effect = higher value
Method in brief: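 The panel's yeast strains carry defined changes in DNA repair or cell cycle genes. Each strain is grown with compound, and growth loss is scored relative to vehicle.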

[13] = NCI Yeast Anticancer Drug Screen. Data for the mlh1 strain (AID 171);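 note: 0% = growth of vehicle-treated control cultures of the same strain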; settings: S. cerevisiae mlh1 strain growth inhibition, stronger effect = higher value
Method in brief: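 Inhibition values reflect reduced yeast growth in the presence of compound, referenced to vehicle controls, using a strain chosen for its alteration in DNA repair or cell cycle control.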

[14] = NCI Yeast Anticancer Drug Screen. Data for the sgs1 strain (AID 173);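 note: 0% = growth of vehicle-only control cultures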; settings: S. cerevisiae sgs1 mutant, stronger effect = higher value
Method in brief: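 Vehicle-treated cultures served as reference for growth inhibition of a yeast strain altered in DNA damage repair or cell cycle control after compound exposure.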

[15] = NCI Yeast Anticancer Drug Screen. Data for the mlh1 rad18 strain (AID 175); settings: S. cerevisiae mlh1 rad18 strain growth inhibition, stronger effect = higher value
Method in brief: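 Inhibition values reflect reduced growth of mutant yeast versus vehicle-treated controls following compound exposure; the mutations affect DNA damage repair.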

[16] = NCI Yeast Anticancer Drug Screen. Data for the rad18 strain (AID 177); settings: S. cerevisiae rad18 mutant growth inhibition, stronger effect = higher value
Method in brief: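 Steps: expose repair-mutant yeast to compound; measure growth; express as inhibition relative to vehicle control.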

[17] = at 5.0 µM (retest, dose inferred, filed as 0.5)
[18] = at 50.0 µM (retest, dose inferred, filed as 5.0)

Measured: growth inhibition

CC(C)C(=O)CC(Sc1ccc(N)cc1)c1ccccc1 (stereo unspecified)
active: [1]; at 100.0 µM 83% | [5]; [18] 77% | [6]; [18] 88% | [8]; [18] 87% | [11]; at 1.2 µM 87% | [11]; at 3.7 µM 89% | [11]; [17] 89% | [11]; at 11.0 µM 90% | [11]; at 33.0 µM 91% | [11]; [18] 98% | [11]; at 50.0 µM 85.1% | [11]; at 100.0 µM 92% | [14]; at 100.0 µM 79% | [15]; [18] 85%
inactive: [1]; at 1.2 µM 2% | [1]; at 3.7 µM 8% | [1]; at 11.0 µM 23% | [1]; at 33.0 µM 47% | [2]; at 1.2 µM -4% | [2]; at 3.7 µM -4% | [2]; at 11.0 µM -1% | [2]; at 33.0 µM 10% | [2]; at 100.0 µM 18% | [3]; at 1.2 µM -5% | [3]; at 3.7 µM -4% | [3]; at 11.0 µM 1% | [3]; at 33.0 µM 6% | [3]; at 100.0 µM 8% | [4]; at 1.2 µM -2% | [4]; at 3.7 µM -5% | [4]; at 11.0 µM 27% | [4]; at 33.0 µM 32% | [4]; at 100.0 µM 58% | [5]; at 1.2 µM -1% | [5]; at 3.7 µM 1% | [5]; [17] -22% | [5]; at 11.0 µM -19% | [5]; at 33.0 µM 24% | [5]; at 50.0 µM 55.6% | [5]; at 100.0 µM 42% | [6]; at 1.2 µM 1% | [6]; at 3.7 µM -2% | [6]; [17] -2% | [6]; at 11.0 µM 10% | [6]; at 33.0 µM 27% | [6]; at 50.0 µM 36.5% | [6]; at 100.0 µM 40% | [7]; at 1.2 µM 1% | [7]; at 3.7 µM 2% | [7]; at 11.0 µM 6% | [7]; at 33.0 µM 25% | [7]; at 100.0 µM 46% | [8]; [17] -26% | [8]; at 50.0 µM 53% | [9]; at 1.2 µM -2% | [9]; at 3.7 µM -13% | [9]; at 11.0 µM -7% | [9]; at 33.0 µM 20% | [9]; at 100.0 µM 35% | [10]; [17] -3% | [10]; [18] 57% | [10]; at 50.0 µM 27.8% | [12]; at 1.2 µM -2% | [12]; at 3.7 µM -2% | [12]; at 11.0 µM 10% | [12]; at 33.0 µM 47% | [12]; at 100.0 µM 57% | [13]; at 1.2 µM 1% | [13]; at 3.7 µM -2% | [13]; at 11.0 µM 7% | [13]; at 33.0 µM 30% | [13]; at 100.0 µM 48% | [14]; at 1.2 µM 0% | [14]; at 3.7 µM 4% | [14]; at 11.0 µM 22% | [14]; at 33.0 µM 62% | [15]; [17] -19% | [15]; at 50.0 µM 42.5% | [16]; at 1.2 µM -8% | [16]; at 3.7 µM -2% | [16]; at 11.0 µM 12% | [16]; at 33.0 µM 30% | [16]; at 100.0 µM 52%

CCN1CCC(O)(c2ccc(Oc3ccc(Cl)cc3)cc2)C(C(=O)c2ccc(Oc3ccc(Cl)cc3)cc2)C1 (stereo unspecified)
inactive: [1]; at 1.2 µM -10% | [1]; at 3.7 µM -14% | [1]; at 11.0 µM -16% | [1]; at 33.0 µM -6% | [1]; at 100.0 µM 12% | [2]; at 1.2 µM -51% | [2]; at 3.7 µM -27% | [2]; at 11.0 µM -44% | [2]; at 33.0 µM -46% | [2]; at 100.0 µM -8% | [3]; at 1.2 µM -7% | [3]; at 3.7 µM 0% | [3]; at 11.0 µM 4% | [3]; at 33.0 µM -2% | [3]; at 100.0 µM 7% | [4]; at 1.2 µM 30% | [4]; at 3.7 µM 64% | [4]; at 11.0 µM 42% | [4]; at 33.0 µM 47% | [4]; at 100.0 µM 59% | [5]; at 1.2 µM -20% | [5]; at 3.7 µM -7% | [5]; [17] 51% | [5]; at 11.0 µM -8% | [5]; at 33.0 µM -30% | [5]; [18] 7% | [5]; at 100.0 µM -6% | [6]; at 1.2 µM 0% | [6]; at 3.7 µM 28% | [6]; [17] 68% | [6]; at 11.0 µM 26% | [6]; at 33.0 µM 1% | [6]; [18] -2% | [6]; at 100.0 µM 8% | [7]; at 1.2 µM -4% | [7]; at 3.7 µM 16% | [7]; at 11.0 µM 11% | [7]; at 33.0 µM 21% | [7]; at 100.0 µM 45% | [9]; at 1.2 µM 28% | [9]; at 3.7 µM 44% | [9]; at 11.0 µM 35% | [9]; at 33.0 µM 33% | [9]; at 100.0 µM 16% | [10]; [17] 23% | [11]; at 1.2 µM 22% | [11]; at 3.7 µM 39% | [11]; at 11.0 µM 50% | [11]; at 33.0 µM 39% | [11]; at 100.0 µM 51% | [12]; at 1.2 µM -21% | [12]; at 3.7 µM 35% | [12]; at 11.0 µM 5% | [12]; at 33.0 µM -13% | [12]; at 100.0 µM 23% | [13]; at 1.2 µM -1% | [13]; at 3.7 µM -4% | [13]; at 11.0 µM -8% | [13]; at 33.0 µM -4% | [13]; at 100.0 µM 0% | [15]; [18] 18% | [16]; at 1.2 µM -6% | [16]; at 3.7 µM 20% | [16]; at 11.0 µM -1% | [16]; at 33.0 µM -4% | [16]; at 100.0 µM 7%
active: [5]; at 50.0 µM 83% | [6]; at 50.0 µM 93.2% | [8]; [17] 97% | [8]; [18] 98% | [8]; at 50.0 µM 89.2% | [10]; [18] 98% | [10]; at 50.0 µM 87.5% | [11]; [17] 87% | [11]; [18] 98% | [11]; at 50.0 µM 90.2% | [15]; [17] 82% | [15]; at 50.0 µM 90.5%
